# Measurements published in PubChem BioAssay (EPA / NIEHS).
# Records with an inconclusive call do not appear. Activity calls are given as the source filed them. Rule for the calls, unless noted: active = hit-call score of the fitted dose curve at least 0.9, where 1 is the maximum; inconclusive = response in the unintended direction; inactive = score below 0.9. Peptide text beside a SMILES is read from it.
# What was measured:
# [1] = CCTE_Deisenroth_AIME_384WELL_CTox_Active: Cytotoxicity Assessment (CTOX) in CCTE's 384-well Estrogen Receptor Transactivation Assay with AIME metabolic competence (metabolism positive), Deisenroth Lab (AID 2284037);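 note: chemicals first conditioned 2 h by alginate-bound induced rat liver S9 before cells; activity means signal loss indicating cell death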
# Procedure, shortened: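 Chemicals pre-incubated 2 hours with alginate-immobilised phenobarbital/beta-naphthoflavone-induced male Sprague Dawley rat liver S9, then conditioned medium applied 24 hour to VM7Luc4E2 cells. Viability by fluorogenic protease substrate; 10-point series 0.002 - 200 uM.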
# [2] = target: Estrogen receptor (Homo sapiens) (UniProt P03372); assay: CCTE_Deisenroth_AIME_384WELL_LUC_Inactive: CCTE's 384-well Estrogen Receptor Transactivation Assay without AIME metabolic competence (ERTA luciferase; metabolism negative), Deisenroth Lab (AID 2284038);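 note: VM7Luc4E2 breast cells given medium preincubated 2 h with S9-free microspheres; hits raise estrogen receptor luciferase signal so potencies reflect agonists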
# Estrogen receptor (Homo sapiens), sequence (P03372 whole entry, looked up): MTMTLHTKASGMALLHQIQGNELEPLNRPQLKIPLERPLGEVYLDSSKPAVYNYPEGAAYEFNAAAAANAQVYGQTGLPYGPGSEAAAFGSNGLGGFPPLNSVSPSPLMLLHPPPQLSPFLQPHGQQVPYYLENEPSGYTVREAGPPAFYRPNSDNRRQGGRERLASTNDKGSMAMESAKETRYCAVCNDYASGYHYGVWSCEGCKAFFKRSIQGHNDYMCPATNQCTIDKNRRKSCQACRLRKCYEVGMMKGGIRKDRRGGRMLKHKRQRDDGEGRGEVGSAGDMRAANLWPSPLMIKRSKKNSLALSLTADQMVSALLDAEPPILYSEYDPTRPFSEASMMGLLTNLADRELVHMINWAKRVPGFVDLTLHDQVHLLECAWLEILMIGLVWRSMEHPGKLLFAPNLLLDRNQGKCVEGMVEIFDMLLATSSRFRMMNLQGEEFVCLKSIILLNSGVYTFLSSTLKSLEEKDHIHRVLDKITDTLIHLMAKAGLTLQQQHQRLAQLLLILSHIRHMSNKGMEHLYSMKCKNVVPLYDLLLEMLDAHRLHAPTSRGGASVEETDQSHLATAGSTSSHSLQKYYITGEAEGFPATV
# Procedure, shortened: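 Metabolism-negative mode: AIME lids stamped in alginate-water, no hepatic S9. 2 h chemical incubation → medium onto VM7Luc4E2 ERTA, 24 h. Readout luciferase luminescence; gain-of-signal fit vs 17beta-estradiol. Conc. 0.002 - 200 uM.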
# [3] = CCTE_Deisenroth_AIME_384WELL_CTox_Inactive: Cytotoxicity Assessment (CTOX) in CCTE's 384-well Estrogen Receptor Transactivation Assay without AIME metabolic competence (metabolism negative), Deisenroth Lab (AID 2284039);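 note: cell viability via live-cell protease substrate cleaved to fluorescent probe; cells exposed 24 h to medium preincubated 2 h with alginate-water beads without S9; loss of fluorescence signal means loss of viability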
# Procedure, shortened: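 Fluorescence from a live-cell protease substrate, read after 24 h in VM7Luc4E2 cells, indicated viability. Test medium came from a 2 h AIME step without hepatic S9 (alginate-water microspheres); concentrations spanned 0.002 - 200 uM, single technical replicate per run.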
# [4] = target: Estrogen receptor (Homo sapiens) (UniProt P03372); assay: CCTE_Deisenroth_AIME_384WELL_LUC_Shift: CCTE's 384-well Estrogen Receptor Transactivation Assay with AIME metabolic competence data shift (ERTA luciferase; difference in metabolism positive and negative), Deisenroth Lab (AID 2284041; active = hit-call score of the fitted dose curve at least 0.9, where 1 is the maximum; inactive = score below 0.9;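 note: shift is response with S9 minus without S9 so positive means metabolism raised ER signal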)
# Procedure, shortened: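 Chemicals (0.002–200 uM, 10 points) pre-incubated 2 h with alginate-encapsulated induced male Sprague Dawley rat liver S9 or S9-free, then medium applied 24 h to VM7Luc4E2 cells; luciferase. Endpoint is per-concentration difference, S9-positive minus negative.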
# [5] = CCTE_Shafer_MEA_dev_firing_rate_mean: CCTE's Neural Network Formation Assay for Mean Firing Rate, Shafer Lab (AID 2284031; active = hit-call score of the fitted dose curve at least 0.9, where 1 is the maximum; inactive = score below 0.9)
# Procedure, shortened: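 Read-out: spike count/recording length, averaged over active electrodes, then AUC across days 5, 7, 9, 12. Rat cortical cultures on MEA; continuous 12-day exposure, media and treatment renewed DIV 5, 9; DMSO baseline.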
# [6] = CCTE_Shafer_MEA_dev_per_burst_spike_percent: CCTE's Neural Network Formation Assay for Percent of Spikes in a Burst, Shafer Lab (AID 2284032; active = hit-call score of the fitted dose curve at least 0.9, where 1 is the maximum; inactive = score below 0.9)
# Procedure, shortened: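 Value is trapezoidal AUC over recordings on days 5, 7, 9 and 12 of the well-mean fraction of spikes falling in single-electrode bursts; rat cortical cultures exposed continuously from plating, treatment renewed DIV 5 and 9, fitted downward against DMSO.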
# [7] = CCTE_Shafer_MEA_dev_active_electrodes_number: CCTE's Neural Network Formation Assay for Number of Active Electrodes, Shafer Lab (AID 2284040)
# Procedure, shortened: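 Developing rat cortical networks on MEAs, exposed DIV 0–12. Value is the AUC of active-electrode counts (≥5 spikes/min) from days 5, 7, 9, 12, relative to DMSO.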
# [8] = CCTE_Shafer_MEA_dev_burst_rate: CCTE's Neural Network Formation Assay for Burst Rate, Shafer Lab (AID 2284042; active = hit-call score of the fitted dose curve at least 0.9, where 1 is the maximum; inactive = score below 0.9)
# Procedure, shortened: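 Developmental network assay measuring how 12-day exposure of rat cortical neuron cultures alters bursting on extracellular MEA recordings. Values are AUC of well-mean burst rate across four recording days, relative to DMSO vehicle.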
# [9] = CCTE_Shafer_MEA_dev_bursting_electrodes_number: CCTE's Neural Network Formation Assay for Number of Bursting Electrodes, Shafer Lab (AID 2284043)
# Procedure, shortened: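 Rat cortical primary neurons, 48-well MEA, 16 electrodes/well; dosing DIV 0–12, re-dosed with full media change DIV 5, 9. Recordings DIV 5/7/9/12, AxIS adaptive spike detector; bursting electrode = ≥1 burst/2 min. AUC across days; loss of signal vs DMSO.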
# [10] = CCTE_Shafer_MEA_dev_per_burst_interspike_interval: CCTE's Neural Network Formation Assay for Burst Interspike Interval, Shafer Lab (AID 2284044; active = hit-call score of the fitted dose curve at least 0.9, where 1 is the maximum; inactive = score below 0.9)
# Procedure, shortened: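 Neurons from rat cortex plated onto PEI-coated MEA wells with laminin […] at 1.5 x 10^5 cells/well, then treated from day 0. Media and compound fully replaced on DIV 5 and 9. Extracellular spontaneous firing recorded four times; interspike interval per burst summarised as AUC.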
# [11] = CCTE_Shafer_MEA_dev_burst_duration_mean: CCTE's Neural Network Formation Assay for Mean Burst Duration, Shafer Lab (AID 2284045; active = hit-call score of the fitted dose curve at least 0.9, where 1 is the maximum; inactive = score below 0.9)
# Procedure, shortened: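 Rat cortical cultures, 1.5 x 10^5 cells/well with laminin drop; continuous dosing days 0–12, media plus treatment refreshed DIV 5, 9. AxIS adaptive spike detection; mean single-electrode burst duration, AUC over four recordings, negative direction vs DMSO.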
# [12] = CCTE_Shafer_MEA_dev_interburst_interval_mean: CCTE's Neural Network Formation Assay for Mean Interburst Interval, Shafer Lab (AID 2284046; active = hit-call score of the fitted dose curve at least 0.9, where 1 is the maximum; inactive = score below 0.9;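 note: well-mean interburst interval of bursting electrodes as AUC over four recording days; curve fitted for decrease in interburst interval relative to DMSO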)
# Procedure, shortened: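 Network formation assay in primary rat cortical cultures, exposed from DIV 0 to 12. Mean interburst interval per well, integrated as AUC over four recordings.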
# [13] = CCTE_Shafer_MEA_dev_inter_network_spike_interval_mean: CCTE's Neural Network Formation Assay for Mean Inter-network Spike Interval, Shafer Lab (AID 2284047; active = hit-call score of the fitted dose curve at least 0.9, where 1 is the maximum; inactive = score below 0.9)
# Procedure, shortened: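 Compound was given at plating to primary rat cortical neurons and renewed with full medium changes on DIV 5 and 9. Extracellular activity was recorded on days 5, 7, 9, 12; AUC values were fitted for loss relative to DMSO control.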
# [14] = CCTE_Shafer_MEA_dev_network_spike_number: CCTE's Neural Network Formation Assay for Number of Network Spikes, Shafer Lab (AID 2284048; active = hit-call score of the fitted dose curve at least 0.9, where 1 is the maximum; inactive = score below 0.9;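 note: synchronized bursts across electrodes counted on days 5 7 9 12 and integrated as AUC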)
# Procedure, shortened: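 Rat cortical primary cultures on 48-well MEA (16 electrodes/well); continuous exposure DIV 0–12, full medium and treatment exchange DIV 5, 9. Readout: network spike count, AxIS adaptive detection, recordings DIV 5/7/9/12 collapsed to AUC; loss-of-signal fit, DMSO baseline.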
# [15] = CCTE_Shafer_MEA_dev_network_spike_peak: CCTE's Neural Network Formation Assay for Mean Number of Electrodes in Network Spike, Shafer Lab (AID 2284049; active = hit-call score of the fitted dose curve at least 0.9, where 1 is the maximum; inactive = score below 0.9;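 for AC50: fitted for loss of signal meaning fewer electrodes in network spikes than DMSO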)
# Procedure, shortened: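 Network-spike peak electrode count from recordings on days 5, 7, 9 and 12 was combined as trapezoidal area under the curve. Rat cortical cultures were treated continuously from plating, with compound renewed at each feed (DIV 5, 9); fits versus DMSO.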
# [16] = CCTE_Shafer_MEA_dev_spike_duration_mean: CCTE's Neural Network Formation Assay for Mean Spike Duration, Shafer Lab (AID 2284051; active = hit-call score of the fitted dose curve at least 0.9, where 1 is the maximum; inactive = score below 0.9;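 note: mean network spike duration pooled as area under curve over DIV 5 to 12 recordings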;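 for AC50: potency for a decrease in mean network spike duration versus DMSO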)
# Procedure, shortened: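 With DMSO as baseline, loss of mean network spike duration was scored from extracellular recordings of rat cortical neurons on MEA plates. Exposure spanned plating to DIV 12; the four recording days were collapsed into one AUC value.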
# [17] = CCTE_Shafer_MEA_dev_network_spike_duration_std: CCTE's Neural Network Formation Assay for Standard Deviation of Network Spike Duration, Shafer Lab (AID 2284052; active = hit-call score of the fitted dose curve at least 0.9, where 1 is the maximum; inactive = score below 0.9;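 note: area under curve of spike duration SD across recording days 5 to 12; hits are decreases in network spike duration SD versus DMSO vehicle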)
# Procedure, shortened: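 Developing networks of rat cortical neurons were exposed over twelve days in vitro on 48-well MEA plates. Trapezoidal AUC of recordings (DIV 5–12) was analysed for signal loss relative to DMSO vehicle.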
# [18] = CCTE_Shafer_MEA_dev_per_network_spike_spike_number_mean: CCTE's Neural Network Formation Assay for Mean Number of Spikes in a Network Spike, Shafer Lab (AID 2284053; active = hit-call score of the fitted dose curve at least 0.9, where 1 is the maximum; inactive = score below 0.9)
# Procedure, shortened: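 First, rat cortical cells (1.5 x 10^5/well) were seeded onto MEA wells; second, dosing began at plating and was refreshed on DIV 5 and 9; finally, network-spike spike counts across DIV 5–12 were summarized as AUC.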
# [19] = CCTE_Shafer_MEA_dev_per_network_spike_spike_percent: CCTE's Neural Network Formation Assay for Percent of Spikes in a Network Spike, Shafer Lab (AID 2284054; active = hit-call score of the fitted dose curve at least 0.9, where 1 is the maximum; inactive = score below 0.9)
# Procedure, shortened: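 Read-out: percent of spikes falling in a 0.05 s window at network-spike peak, from spontaneous MEA recordings on days 5, 7, 9 and 12; trapezoidal AUC; loss of signal versus DMSO. Rat cortical cultures, compound present throughout.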
smiles,measurement,setting,value
CC1=NN(c2ccc(S(=O)(=O)O)cc2)C(=O)C1N=Nc1ccccc1 (stereo not drawn),AC50,[1],159 µM (active)
same,outcome,[2],inactive
same,outcome,[3],inactive
same,outcome,[4],inactive
CCCCNS(=O)(=O)c1ccccc1,outcome,[5],inactive
same,outcome,[6],inactive
same,outcome,[1],inactive
same,outcome,[2],inactive
same,outcome,[7],inactive
same,outcome,[4],inactive
same,outcome,[8],inactive
same,outcome,[9],inactive
same,outcome,[10],inactive
same,outcome,[11],inactive
same,outcome,[12],inactive
same,outcome,[13],inactive
same,outcome,[14],inactive
same,AC50,[15],78.5 µM (active)
same,AC50,[16],50.5 µM (active)
same,outcome,[17],inactive
same,outcome,[18],inactive
same,outcome,[19],inactive
O=C(Nc1ccccc1)c1cc(Cl)ccc1O,AC50,[1],33.4 µM (active)
same,outcome,[2],inactive
same,AC50,[3],0.484 µM (active)
same,outcome,[4],inactive
CCCCCC(=O)OCC,outcome,[1],inactive
same,outcome,[2],inactive
same,AC50,[3],19.8 µM (active)
same,outcome,[4],inactive
COC(=O)[C@H](Cc1ccccc1)NC(=O)[C@@H](N)CC(=O)O (H-Asp-Phe-OMe),outcome,[5],inactive
same,outcome,[6],inactive
same,outcome,[1],inactive
same,outcome,[2],inactive
same,outcome,[7],inactive
same,outcome,[4],inactive
same,outcome,[8],inactive
same,outcome,[10],inactive
same,outcome,[11],inactive
same,outcome,[12],inactive
same,outcome,[13],inactive
same,outcome,[14],inactive
same,outcome,[15],inactive
same,outcome,[16],inactive
same,outcome,[17],inactive
same,outcome,[18],inactive
same,outcome,[19],inactive
Nc1ccc(C(=O)O)cc1,outcome,[1],inactive
same,outcome,[2],inactive
same,outcome,[3],inactive
same,outcome,[4],inactive
O=C(O)CCC(=O)O,outcome,[1],inactive
same,outcome,[2],inactive
same,outcome,[3],inactive
same,outcome,[4],inactive
CCCCCCCCCC(C)=O,outcome,[1],inactive
same,outcome,[2],inactive
same,outcome,[3],inactive
same,outcome,[4],inactive
C=C[C@@]1(C)CC(=O)[C@]2(O)[C@@]3(C)[C@@H](O)CCC(C)(C)[C@@H]3[C@H](O)[C@H](OC(C)=O)[C@@]2(C)O1,AC50,[1],19.8 µM (active)
same,outcome,[2],inactive
same,outcome,[3],inactive
same,outcome,[4],inactive
C[Si](C)(C)N[Si](C)(C)C,outcome,[1],inactive
same,outcome,[2],inactive
same,outcome,[3],inactive
same,outcome,[4],inactive
CCC1COC(=O)O1 (stereo not drawn),outcome,[1],inactive
same,outcome,[2],inactive
same,outcome,[3],inactive
same,outcome,[4],inactive
CCCC(CC)c1ccccc1 (stereo not drawn),outcome,[1],inactive
same,outcome,[2],inactive
same,outcome,[3],inactive
same,outcome,[4],inactive
O=C(Oc1ccccc1)c1ccccc1O,outcome,[1],inactive
same,AC50,[2],53.4 µM (active)
same,outcome,[3],inactive
same,AC50,[4],38.4 µM (active)
O=S(=O)(O)c1ccc(N=Nc2c(O)ccc3ccccc23)cc1,AC50,[1],71.3 µM (active)
same,outcome,[2],inactive
same,AC50,[3],72.8 µM (active)
same,outcome,[4],inactive
